Columns and labels:
Experiment in all cases: DAPPL (digital affinity profiling via proximity ligation, sequencing); 10 mM Tris-HCl pH 7.5, 50 mM NaCl, 1 mM DTT, 4% glycerol, room temperature, 30 min; GST-TFs on glutathione beads, 16-mer random dsDNA library, 0.1% formaldehyde crosslink after washing; high values mean tight binding
FLI1 = target: T1, FLI1 (Homo sapiens, UniProt Q01543 1-452); settings: protein: recombinant; tags: N-terminal GST; dsDNA, one strand shown
T1 sequence: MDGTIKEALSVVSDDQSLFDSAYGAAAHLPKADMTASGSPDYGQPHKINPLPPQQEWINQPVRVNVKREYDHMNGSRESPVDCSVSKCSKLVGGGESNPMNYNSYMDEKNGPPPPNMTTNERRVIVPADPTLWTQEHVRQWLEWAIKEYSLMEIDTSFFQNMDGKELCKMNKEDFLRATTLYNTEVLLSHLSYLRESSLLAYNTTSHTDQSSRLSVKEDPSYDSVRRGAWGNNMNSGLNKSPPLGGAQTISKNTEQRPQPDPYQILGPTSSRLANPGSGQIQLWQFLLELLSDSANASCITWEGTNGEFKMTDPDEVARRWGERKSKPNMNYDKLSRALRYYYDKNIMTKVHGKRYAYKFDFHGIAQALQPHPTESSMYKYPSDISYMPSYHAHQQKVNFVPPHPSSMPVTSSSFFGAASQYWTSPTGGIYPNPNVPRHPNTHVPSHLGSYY
Summary of the method: (§1)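 After expression in yeast as GST fusions, human transcription factors were bound to glutathione beads, DNA-barcoded and mixed with a tag-only sample. The pools were incubated with 200 nmole of a 16-mer random double-stranded DNA library in Tris/NaCl/DTT/glycerol buffer (30 min, room temperature), washed and crosslinked with 0.1% formaldehyde. Proximity ligation with BsaI/T4 ligase ran for 1 h at 37 °C, before PCR amplification and sequencing on an Illumina NextSeq500. Binding signal is a hexamer's read frequency for a factor divided by its frequency for the tag-only sample.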

ELK1 = target: T2, ELK1 (Homo sapiens, UniProt P19419 1-428); settings: protein: recombinant; tags: N-terminal GST; dsDNA, one strand shown
T2 sequence: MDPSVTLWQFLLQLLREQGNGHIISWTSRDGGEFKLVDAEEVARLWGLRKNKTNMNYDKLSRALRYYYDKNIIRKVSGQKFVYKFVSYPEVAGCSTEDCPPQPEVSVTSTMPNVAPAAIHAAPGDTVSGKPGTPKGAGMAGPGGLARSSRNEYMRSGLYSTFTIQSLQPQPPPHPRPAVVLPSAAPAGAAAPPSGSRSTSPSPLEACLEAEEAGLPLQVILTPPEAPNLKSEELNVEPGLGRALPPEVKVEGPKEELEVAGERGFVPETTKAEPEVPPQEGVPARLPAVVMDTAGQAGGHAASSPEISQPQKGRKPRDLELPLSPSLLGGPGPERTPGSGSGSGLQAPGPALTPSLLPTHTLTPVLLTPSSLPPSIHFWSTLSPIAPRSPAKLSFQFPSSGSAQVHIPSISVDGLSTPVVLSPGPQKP
Summary of the method: as §1

GABPA = target: T3, GABPA (Homo sapiens, UniProt Q06546 1-454); settings: protein: recombinant; tags: N-terminal GST; dsDNA, one strand shown
T3 sequence: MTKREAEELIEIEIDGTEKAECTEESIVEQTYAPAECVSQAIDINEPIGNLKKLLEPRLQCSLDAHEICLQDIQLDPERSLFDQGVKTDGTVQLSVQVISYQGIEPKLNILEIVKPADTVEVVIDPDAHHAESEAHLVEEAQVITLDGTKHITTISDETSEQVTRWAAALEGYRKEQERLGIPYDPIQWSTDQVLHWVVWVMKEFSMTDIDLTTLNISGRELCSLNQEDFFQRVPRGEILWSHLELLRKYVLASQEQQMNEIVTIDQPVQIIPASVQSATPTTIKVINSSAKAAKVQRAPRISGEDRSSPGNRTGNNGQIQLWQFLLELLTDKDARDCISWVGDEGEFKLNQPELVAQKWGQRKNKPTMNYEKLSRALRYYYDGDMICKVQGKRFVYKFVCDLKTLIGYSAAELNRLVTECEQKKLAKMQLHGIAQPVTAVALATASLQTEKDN
Summary of the method: as §1

ERG = target: T4, ERG (Homo sapiens, UniProt P11308 1-479); settings: protein: recombinant; tags: N-terminal GST; dsDNA, one strand shown
T4 sequence: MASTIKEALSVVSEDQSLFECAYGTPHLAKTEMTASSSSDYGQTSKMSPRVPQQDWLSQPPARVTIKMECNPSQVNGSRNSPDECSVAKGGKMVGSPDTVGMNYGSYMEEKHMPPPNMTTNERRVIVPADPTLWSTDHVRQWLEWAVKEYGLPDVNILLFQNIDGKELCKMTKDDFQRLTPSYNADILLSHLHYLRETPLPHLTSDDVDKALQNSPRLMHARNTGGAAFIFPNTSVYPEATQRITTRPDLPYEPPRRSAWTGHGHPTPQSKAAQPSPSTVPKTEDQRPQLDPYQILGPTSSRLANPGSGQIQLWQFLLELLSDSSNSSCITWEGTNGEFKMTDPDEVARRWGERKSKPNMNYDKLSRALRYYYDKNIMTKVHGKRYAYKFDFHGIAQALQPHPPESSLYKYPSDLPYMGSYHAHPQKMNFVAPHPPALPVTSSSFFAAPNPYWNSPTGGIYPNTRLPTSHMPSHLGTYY
Summary of the method: as §1

ELF1 = ELF1 (Homo sapiens, UniProt P32519 1-619); settings: protein: recombinant; tags: N-terminal GST; dsDNA, one strand shown
Chain of ELF1 (P32519 whole entry): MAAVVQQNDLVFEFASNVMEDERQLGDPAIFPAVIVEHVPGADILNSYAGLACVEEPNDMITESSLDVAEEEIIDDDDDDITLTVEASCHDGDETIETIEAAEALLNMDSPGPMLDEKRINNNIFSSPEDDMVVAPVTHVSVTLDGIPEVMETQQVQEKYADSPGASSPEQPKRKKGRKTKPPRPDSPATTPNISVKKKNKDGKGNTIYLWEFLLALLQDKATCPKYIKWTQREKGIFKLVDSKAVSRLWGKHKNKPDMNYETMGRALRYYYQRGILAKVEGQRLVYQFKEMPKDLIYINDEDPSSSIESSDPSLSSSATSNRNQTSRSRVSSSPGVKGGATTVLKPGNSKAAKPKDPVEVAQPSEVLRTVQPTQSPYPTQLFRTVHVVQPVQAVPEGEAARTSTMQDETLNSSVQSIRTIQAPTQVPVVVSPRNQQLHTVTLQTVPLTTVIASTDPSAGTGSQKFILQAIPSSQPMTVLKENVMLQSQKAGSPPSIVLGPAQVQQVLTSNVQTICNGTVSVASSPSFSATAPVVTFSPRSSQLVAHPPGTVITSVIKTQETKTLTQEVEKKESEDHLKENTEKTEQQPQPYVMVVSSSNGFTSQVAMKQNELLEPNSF
Summary of the method: as §1

EHF = target: T5, EHF (Homo sapiens, UniProt Q9NZC4 1-300); settings: protein: recombinant; tags: N-terminal GST; dsDNA, one strand shown
T5 sequence: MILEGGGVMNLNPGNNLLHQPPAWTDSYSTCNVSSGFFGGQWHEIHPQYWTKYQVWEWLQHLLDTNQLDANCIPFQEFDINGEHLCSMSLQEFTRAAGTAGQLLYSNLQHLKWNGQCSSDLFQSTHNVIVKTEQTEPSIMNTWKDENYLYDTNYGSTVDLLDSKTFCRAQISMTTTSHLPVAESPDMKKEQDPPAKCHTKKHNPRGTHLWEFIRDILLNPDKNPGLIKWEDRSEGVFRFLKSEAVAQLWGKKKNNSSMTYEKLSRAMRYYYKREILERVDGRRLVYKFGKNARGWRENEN
Summary of the method: as §1

SPI1 = SPI1 (Homo sapiens, UniProt P17947 1-270); settings: protein: recombinant; tags: N-terminal GST; dsDNA, one strand shown
Summary of the method: as §1

SPIB = SPIB (Homo sapiens, UniProt Q01892 1-262); settings: protein: recombinant; tags: N-terminal GST; dsDNA, one strand shown
Chain of SPIB (Q01892 whole entry): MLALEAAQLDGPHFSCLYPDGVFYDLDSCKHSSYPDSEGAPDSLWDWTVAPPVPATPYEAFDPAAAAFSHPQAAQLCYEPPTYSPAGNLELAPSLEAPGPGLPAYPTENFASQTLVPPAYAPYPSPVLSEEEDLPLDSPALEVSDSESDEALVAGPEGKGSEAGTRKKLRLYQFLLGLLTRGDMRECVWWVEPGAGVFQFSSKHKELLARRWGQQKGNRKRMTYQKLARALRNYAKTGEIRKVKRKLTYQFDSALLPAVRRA
Summary of the method: as §1

ELK3 = target: T6, ELK3 (Homo sapiens, UniProt P41970 1-407); settings: protein: recombinant; tags: N-terminal GST; dsDNA, one strand shown
T6 sequence: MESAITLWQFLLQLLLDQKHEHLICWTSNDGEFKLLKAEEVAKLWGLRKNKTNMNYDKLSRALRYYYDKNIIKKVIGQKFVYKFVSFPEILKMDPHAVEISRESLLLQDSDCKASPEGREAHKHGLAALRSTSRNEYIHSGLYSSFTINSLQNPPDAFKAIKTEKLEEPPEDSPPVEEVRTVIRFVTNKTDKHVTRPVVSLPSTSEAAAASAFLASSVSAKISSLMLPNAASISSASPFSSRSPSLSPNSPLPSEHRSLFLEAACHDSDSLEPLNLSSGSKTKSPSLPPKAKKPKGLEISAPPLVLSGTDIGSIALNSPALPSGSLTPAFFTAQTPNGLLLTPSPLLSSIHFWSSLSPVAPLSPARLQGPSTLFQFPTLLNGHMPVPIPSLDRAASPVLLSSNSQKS
Summary of the method: as §1

FEV = target: T7, FEV (Homo sapiens, UniProt Q99581 1-238); settings: protein: recombinant; tags: N-terminal GST; dsDNA, one strand shown
T7 sequence: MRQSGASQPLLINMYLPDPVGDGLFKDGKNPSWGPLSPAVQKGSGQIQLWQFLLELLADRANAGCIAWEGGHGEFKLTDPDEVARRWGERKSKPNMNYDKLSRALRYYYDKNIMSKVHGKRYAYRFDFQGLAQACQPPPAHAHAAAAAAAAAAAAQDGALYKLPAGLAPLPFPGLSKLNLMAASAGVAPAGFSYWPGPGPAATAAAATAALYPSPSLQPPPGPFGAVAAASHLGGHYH
Summary of the method: as §1

ETV5 = ETV5 (Homo sapiens, UniProt P41161 1-510); settings: protein: recombinant; tags: N-terminal GST; dsDNA, one strand shown
Chain of ETV5 (P41161 whole entry): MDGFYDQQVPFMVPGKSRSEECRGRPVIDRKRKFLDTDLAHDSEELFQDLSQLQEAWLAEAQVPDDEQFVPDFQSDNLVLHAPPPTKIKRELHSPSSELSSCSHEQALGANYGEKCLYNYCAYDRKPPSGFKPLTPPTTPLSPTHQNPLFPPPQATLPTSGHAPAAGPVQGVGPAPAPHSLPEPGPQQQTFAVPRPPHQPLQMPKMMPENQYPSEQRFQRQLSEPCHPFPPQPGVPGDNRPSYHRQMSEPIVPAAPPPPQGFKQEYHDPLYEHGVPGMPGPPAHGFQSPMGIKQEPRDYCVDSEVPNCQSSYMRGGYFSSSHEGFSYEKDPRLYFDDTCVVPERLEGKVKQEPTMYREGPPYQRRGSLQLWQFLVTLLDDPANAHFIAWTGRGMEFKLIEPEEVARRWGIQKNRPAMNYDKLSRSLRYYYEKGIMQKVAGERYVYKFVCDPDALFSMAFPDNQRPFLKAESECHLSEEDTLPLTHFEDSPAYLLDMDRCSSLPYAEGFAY
Summary of the method: as §1

HSF1 = HSF1 (Homo sapiens, UniProt Q00613 1-529); settings: protein: recombinant; tags: N-terminal GST; chain copies: 3; dsDNA, one strand shown
Chain of HSF1 (Q00613 whole entry): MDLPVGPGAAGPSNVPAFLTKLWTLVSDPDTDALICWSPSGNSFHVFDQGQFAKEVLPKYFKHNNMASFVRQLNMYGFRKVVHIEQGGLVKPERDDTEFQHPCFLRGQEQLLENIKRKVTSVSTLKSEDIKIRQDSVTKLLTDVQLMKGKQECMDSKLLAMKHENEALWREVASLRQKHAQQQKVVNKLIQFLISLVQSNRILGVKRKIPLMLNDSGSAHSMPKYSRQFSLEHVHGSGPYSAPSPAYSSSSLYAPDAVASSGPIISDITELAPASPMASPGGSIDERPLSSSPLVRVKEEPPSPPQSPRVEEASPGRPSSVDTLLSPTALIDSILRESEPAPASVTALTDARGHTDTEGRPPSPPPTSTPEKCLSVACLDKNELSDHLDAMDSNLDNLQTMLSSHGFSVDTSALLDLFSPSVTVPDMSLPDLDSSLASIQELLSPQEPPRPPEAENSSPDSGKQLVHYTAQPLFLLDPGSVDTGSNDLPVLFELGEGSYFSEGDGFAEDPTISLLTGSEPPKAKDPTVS
Summary of the method: as §1

SPIC = target: T8, SPIC (Homo sapiens, UniProt Q8N5J4 1-248); settings: protein: recombinant; tags: N-terminal GST; dsDNA, one strand shown
T8 sequence: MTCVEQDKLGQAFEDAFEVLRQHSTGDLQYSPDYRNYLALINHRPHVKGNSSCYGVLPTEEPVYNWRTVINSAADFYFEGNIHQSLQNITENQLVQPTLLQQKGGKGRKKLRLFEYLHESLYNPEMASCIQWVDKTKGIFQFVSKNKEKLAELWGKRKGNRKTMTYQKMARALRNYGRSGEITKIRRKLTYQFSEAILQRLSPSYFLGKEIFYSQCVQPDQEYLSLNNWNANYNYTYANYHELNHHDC
Summary of the method: as §1

ELF4 = ELF4 (Homo sapiens, UniProt Q99607 1-663); settings: protein: recombinant; tags: N-terminal GST; dsDNA, one strand shown
Chain of ELF4 (Q99607 whole entry): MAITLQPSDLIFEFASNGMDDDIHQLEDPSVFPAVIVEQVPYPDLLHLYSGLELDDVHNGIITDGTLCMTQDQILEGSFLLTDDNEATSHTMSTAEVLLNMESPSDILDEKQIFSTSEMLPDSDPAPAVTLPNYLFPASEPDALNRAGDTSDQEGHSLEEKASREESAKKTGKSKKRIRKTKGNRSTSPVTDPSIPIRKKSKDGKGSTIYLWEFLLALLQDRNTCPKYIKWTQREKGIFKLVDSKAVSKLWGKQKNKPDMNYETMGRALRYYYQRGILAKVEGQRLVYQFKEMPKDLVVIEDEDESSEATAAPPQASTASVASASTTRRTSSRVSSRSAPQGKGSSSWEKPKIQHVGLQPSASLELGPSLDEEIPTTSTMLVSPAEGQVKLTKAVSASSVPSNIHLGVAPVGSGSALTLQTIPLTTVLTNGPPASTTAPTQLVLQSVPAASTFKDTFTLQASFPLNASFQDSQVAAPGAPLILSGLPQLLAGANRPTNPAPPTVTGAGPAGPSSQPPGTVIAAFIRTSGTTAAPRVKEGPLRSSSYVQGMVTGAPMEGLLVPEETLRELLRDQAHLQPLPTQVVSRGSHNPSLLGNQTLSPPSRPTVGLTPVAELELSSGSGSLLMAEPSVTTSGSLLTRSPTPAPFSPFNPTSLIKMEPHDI
Summary of the method: as §1

ELK4 = target: T9, ELK4 (Homo sapiens, UniProt P28324-2 1-405); settings: protein: recombinant; tags: N-terminal GST; dsDNA, one strand shown
T9 sequence: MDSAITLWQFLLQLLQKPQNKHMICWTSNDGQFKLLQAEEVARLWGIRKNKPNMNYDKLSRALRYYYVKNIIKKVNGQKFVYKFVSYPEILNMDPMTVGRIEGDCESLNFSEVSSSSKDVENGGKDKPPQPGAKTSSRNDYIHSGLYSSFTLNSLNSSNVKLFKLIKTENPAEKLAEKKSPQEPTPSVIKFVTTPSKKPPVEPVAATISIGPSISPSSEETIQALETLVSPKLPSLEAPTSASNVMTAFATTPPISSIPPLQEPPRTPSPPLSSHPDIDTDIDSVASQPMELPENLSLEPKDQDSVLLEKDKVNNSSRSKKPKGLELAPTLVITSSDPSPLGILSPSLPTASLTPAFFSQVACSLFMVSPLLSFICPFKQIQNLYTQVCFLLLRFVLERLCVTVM
Summary of the method: as §1

ETV2 = target: T10, ETV2 (Homo sapiens, UniProt O00321 1-342); settings: protein: recombinant; tags: N-terminal GST; dsDNA, one strand shown
T10 sequence: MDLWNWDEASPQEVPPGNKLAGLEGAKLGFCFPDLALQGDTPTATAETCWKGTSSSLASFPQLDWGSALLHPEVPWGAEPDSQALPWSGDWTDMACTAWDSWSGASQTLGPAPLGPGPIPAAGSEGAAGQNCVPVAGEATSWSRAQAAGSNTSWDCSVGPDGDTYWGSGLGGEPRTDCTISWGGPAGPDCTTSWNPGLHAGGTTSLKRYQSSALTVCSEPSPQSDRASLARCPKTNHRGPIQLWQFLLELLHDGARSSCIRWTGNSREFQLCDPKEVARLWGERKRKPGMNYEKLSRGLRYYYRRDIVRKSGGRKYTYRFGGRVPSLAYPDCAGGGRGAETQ
Summary of the method: as §1

ELF3 = target: T11, ELF3 (Homo sapiens, UniProt P78545 1-371); settings: protein: recombinant; tags: N-terminal GST; dsDNA, one strand shown
T11 sequence: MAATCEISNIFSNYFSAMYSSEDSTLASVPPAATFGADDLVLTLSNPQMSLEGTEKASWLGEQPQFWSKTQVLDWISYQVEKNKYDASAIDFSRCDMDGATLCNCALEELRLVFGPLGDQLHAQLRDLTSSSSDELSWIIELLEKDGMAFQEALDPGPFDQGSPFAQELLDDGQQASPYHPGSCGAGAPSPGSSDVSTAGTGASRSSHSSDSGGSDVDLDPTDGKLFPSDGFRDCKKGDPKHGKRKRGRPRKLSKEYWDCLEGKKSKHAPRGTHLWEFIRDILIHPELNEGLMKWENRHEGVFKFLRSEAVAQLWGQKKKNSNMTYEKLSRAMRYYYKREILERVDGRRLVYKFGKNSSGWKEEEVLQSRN
Summary of the method: as §1

CRX = CRX (Homo sapiens, UniProt O43186 1-299); settings: protein: recombinant; tags: N-terminal GST; dsDNA, one strand shown
Chain of CRX (O43186 whole entry): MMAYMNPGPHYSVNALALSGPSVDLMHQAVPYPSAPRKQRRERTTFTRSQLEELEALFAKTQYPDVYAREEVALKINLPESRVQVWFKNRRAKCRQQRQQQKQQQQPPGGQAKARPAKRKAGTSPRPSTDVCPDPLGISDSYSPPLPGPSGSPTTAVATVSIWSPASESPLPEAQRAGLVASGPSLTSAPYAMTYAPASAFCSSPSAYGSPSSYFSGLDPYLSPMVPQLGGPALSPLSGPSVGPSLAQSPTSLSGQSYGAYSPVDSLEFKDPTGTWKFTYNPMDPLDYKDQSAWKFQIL
Summary of the method: as §1

ETV1 = ETV1 (Homo sapiens, UniProt P50549 1-477); settings: protein: recombinant; tags: N-terminal GST; dsDNA, one strand shown
Chain of ETV1 (P50549 whole entry): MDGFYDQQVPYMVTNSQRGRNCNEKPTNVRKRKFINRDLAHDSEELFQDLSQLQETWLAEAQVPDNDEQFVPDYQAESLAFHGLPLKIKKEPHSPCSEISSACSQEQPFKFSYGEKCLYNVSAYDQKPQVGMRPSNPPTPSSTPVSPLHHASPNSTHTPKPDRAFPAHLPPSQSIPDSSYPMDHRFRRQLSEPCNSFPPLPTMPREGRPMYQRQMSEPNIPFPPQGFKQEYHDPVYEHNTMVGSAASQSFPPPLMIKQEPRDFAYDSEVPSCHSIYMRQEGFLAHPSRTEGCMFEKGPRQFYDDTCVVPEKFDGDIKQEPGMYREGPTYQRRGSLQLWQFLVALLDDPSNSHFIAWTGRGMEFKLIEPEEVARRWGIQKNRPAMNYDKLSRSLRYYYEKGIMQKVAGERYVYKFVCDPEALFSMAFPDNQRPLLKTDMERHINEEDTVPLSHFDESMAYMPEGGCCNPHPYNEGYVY
Summary of the method: as §1

## AAATAT
FLI1
  binding signal: 1.24 fold enrichment (6-mer frequency, TF over GST control)
ELK1
  binding signal: 1.34 fold enrichment (6-mer frequency, TF over GST control)
GABPA
  binding signal: 1.33 fold enrichment (6-mer frequency, TF over GST control)
ERG
  binding signal: 1.34 fold enrichment (6-mer frequency, TF over GST control)
ELF1
  binding signal: 1.37 fold enrichment (6-mer frequency, TF over GST control)
EHF
  binding signal: 1.31 fold enrichment (6-mer frequency, TF over GST control)
SPI1
  binding signal: 1.32 fold enrichment (6-mer frequency, TF over GST control)
SPIB
  binding signal: 1.47 fold enrichment (6-mer frequency, TF over GST control)
ELK3
  binding signal: 1.38 fold enrichment (6-mer frequency, TF over GST control)
FEV
  binding signal: 1.28 fold enrichment (6-mer frequency, TF over GST control)
ETV5
  binding signal: 1.36 fold enrichment (6-mer frequency, TF over GST control)
HSF1
  binding signal: 1.29 fold enrichment (6-mer frequency, TF over GST control)
SPIC
  binding signal: 1.43 fold enrichment (6-mer frequency, TF over GST control)
ELF4
  binding signal: 1.34 fold enrichment (6-mer frequency, TF over GST control)
ELK4
  binding signal: 1.24 fold enrichment (6-mer frequency, TF over GST control)
ETV2
  binding signal: 1.49 fold enrichment (6-mer frequency, TF over GST control)
ELF3
  binding signal: 1.54 fold enrichment (6-mer frequency, TF over GST control)
CRX
  binding signal: 1.39 fold enrichment (6-mer frequency, TF over GST control)
ETV1
  binding signal: 1.39 fold enrichment (6-mer frequency, TF over GST control)
